system: KIT-autoinhibited; details: concentration: 1 μM, replicates: in singlicate; n = 1
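Further: KINOMEscan kinase panel screen.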

| Structure (SMILES) | %Inh |
| --- | --- |
| Cc1c(Cn2c3ccccc3n3c(=O)cc(N4CCOCC4)nc23)cccc1C(F)(F)F [GSK2306394] | 0% |
| Fc1ccc(-c2nc[nH]c2-c2ccncc2)cc1 [SB-217360] | 21% |
| COc1cccc(CNC(=O)NC2CCN(c3ccnc(Nc4ccc(F)cc4)n3)C2)c1 (centres unmarked) [GSK1379723] | 0% |
| Cc1ccccc1-c1cc(-c2c[nH]nc2-c2ccccn2)ccn1 [GW680061] | 0% |
| COC(=O)C(NC(=O)NC1CCN(c2ccnc(Nc3ccc(F)cc3)n2)C1)c1ccccc1 (centres unmarked) [GSK1379712] | 5% |
| O=C1NC(=O)C(c2ccc(Cl)cc2)=C1Nc1ccc(O)cc1 [SB-340867] | 0% |
| COc1cc2ncnc(Nc3cccc(Br)c3)c2cc1OC.Cl [GI230329] | 0% |
| COC(=O)c1cccc(NC(=O)NC2CCN(c3ccnc(Nc4ccc(F)cc4)n3)C2)c1 (centres unmarked) [GSK1379725] | 0% |
| COc1ccc2cc(-c3nc(-c4ccccc4C(C)C)[nH]c3-c3ccncc3)ccc2c1 [SB-660566] | 0% |
| CC(=O)c1c(C)c2cnc(Nc3ccc(N4CCNCC4)cn3)nc2n(C2CCCC2)c1=O | 0% |
| CCc1ccc(-c2ccc3c(c2)-c2n[nH]cc2S(=O)(=O)N3C)cc1 | 0% |
| CC(=O)c1c(C)c2cnc(Nc3ccn(C)n3)nc2n(C2CCCC2)c1=O | 0% |
| CC(C)c1cc(-c2ccc3c(N)n[nH]c3c2)nc(N)n1 [GSK2250882] | 0% |
| COc1ccc(Nc2nccc(N3CCC(NC(=O)C(C)c4ccc(Cl)cc4)CC3)n2)cc1 (centres unmarked) [GSK1379812] | 0% |
